Compound activity: PubChem BioAssay, The Scripps Research Institute Molecular Screening Center
TEAD-YAP block: TEAD-YAP interaction inhibition. inhibition, % at 9.12 µM. 640,000 tested, 1.4% active. AID 1259422. HEK-TIYL cells, TEAD-Gal4/YAP UAS-luciferase luminescence; in the data active = inhibition above about 32%;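 note: 0% = median of test compound wells and 100% = reference inhibitor wells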
FBW7 activator: activators of human E3 ligase FBW7; Q969H0; AlphaScreen FBW7–phospho-cyclin E peptide binding, activator screen; normalized activity (activation), % at 26.1 µM; 650,000 tested, 0.13% active; in the data active = normalized activity above about 1.9%;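 note: purified mutant Fbw7 with reduced substrate affinity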
GPR151 ag: human GPR151 activation; activation, % at 11.2 µM; AID 1508602; 650,000 tested, 1% active; PathHunter beta-arrestin GPR151 cells, luminescence; Q8TDV0; in the data active = activation above about 4.9%;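 note: 0% = median of compound wells and 100% = cells with positive control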
Target sequence (Q8TDV0 whole entry, looked up): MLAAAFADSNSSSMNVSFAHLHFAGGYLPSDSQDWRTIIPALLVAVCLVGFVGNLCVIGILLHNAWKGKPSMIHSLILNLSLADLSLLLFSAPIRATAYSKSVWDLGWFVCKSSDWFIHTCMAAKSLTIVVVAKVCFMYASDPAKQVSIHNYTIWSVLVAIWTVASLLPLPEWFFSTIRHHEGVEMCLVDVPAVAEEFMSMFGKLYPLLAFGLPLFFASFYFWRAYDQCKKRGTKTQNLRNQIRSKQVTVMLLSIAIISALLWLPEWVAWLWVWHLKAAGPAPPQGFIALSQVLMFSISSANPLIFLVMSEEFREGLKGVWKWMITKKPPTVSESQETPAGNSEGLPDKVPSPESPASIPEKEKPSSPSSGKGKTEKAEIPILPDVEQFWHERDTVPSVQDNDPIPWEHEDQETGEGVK
MITF primary: inhibitors of human MITF; AID 1259374; O75030; inhibition, % at 2.6 µM; AlphaScreen MITF homodimerization, bead proximity signal; 650,000 tested, 0.91% active; in the data active = inhibition above about 50%;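 note: 0% = vehicle wells with protein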
Active calls of the source: *. A selection: hits, their analogues and other compounds. The true share with any hit is near 3.5%.

SMILES	TEAD-YAP block	FBW7 activator	GPR151 ag	MITF primary
CN1C(=O)C(=Cc2ccc(I)o2)C(=O)N(C)C1=S	-1	0	1	81*
O=C(Nc1ccc(N2CCOCC2)cc1)c1ccco1	62*	0	-5	9
N=C1/C(=C/c2ccc([N+](=O)[O-])o2)C(=O)N=C2SC(c3ccco3)=NN12	7	0	0	91*
CCN(CC)C(=O)C1CCCN(c2nc(NCc3nc4ccccc4[nH]3)c3ncn(-c4ccsc4)c3n2)C1 (stereo not given)	85*	0	1	3
Cc1cc(C(=O)COC(=O)c2n[nH]c3ccccc23)c(C)n1CC1CCCO1 (stereo not given)	94*	0	-7	-1
CCCn1c(N2CCN(CC(=O)Nc3ccc(C(C)=O)cc3)CC2)nc2ccccc21	3	0	0	3
CCOc1ccc2nc(N3CCC(C(=O)N4CCC(C(N)=O)CC4)CC3)sc2c1	19	0	-1	1
O=C(N/N=C/c1c[nH]c2ccccc12)c1ccncc1	5	0	2	14
CCOC(=O)C(CC)/C(C)=N\NC(=O)c1ccccc1[N+](=O)[O-] (stereo not given)	2	1	0	9
COc1ccc(CCNc2nc(-c3ccccc3)nc3c2ncn3-c2ccsc2)cc1	-2	0	1	12
c1ccc(-c2cc(N3CCN(c4ccccn4)CC3)nc(-c3ccccn3)n2)nc1	71*	-1	1	107*
COC(=O)C1=C(N)Oc2cc(C)oc(=O)c2C1c1ccc(Cl)cc1 (stereo not given)	6	0	2	15
COc1cccc(-c2nnc(-c3ccc(N)cc3)o2)c1	41*	0	-1	-4
NNC(=O)/C(=C\c1ccco1)NC(=O)c1ccccc1	35*	0	0	-5
COc1cccc(N2C(=O)NC(=O)/C(=C/C=C/c3ccco3)C2=O)c1	3	0	4	18
CC(=O)c1ccc2c(c1)[nH]c1cc(C(C)=O)ccc12	46*	0	0	10
CCSCCOC(=O)C1=C(C)NC2=C(C(=O)C(C(=O)OC)C(C)C2)C1c1cccc(Cl)c1Cl (stereo not given)	1	0	1	5
COCCNc1nc(-c2ccccc2F)nc2ccccc12	24	0	0	9
CCCCN(CC)C(=O)c1ccc([N+](=O)[O-])cc1	-1	0	-1	11
Cc1ccc(OCC(=O)Nc2cccc(C(=O)O)c2)c(Br)c1	98*	0	-10	14
COc1ccc(/C=N/NS(=O)(=O)c2ccccc2)cc1OCc1ccccc1	-1	0	0	4
Cc1ccc(C)n1CCCC(=O)Nc1ccc2c(c1)OCCO2	59*	0	1	-1
CCC(=O)NNC(=O)CSc1nc2cc3c(cc2cc1CC)OCCO3	-7	0	-1	-2
CCOC(=O)c1cc2cccc(NS(=O)(=O)c3ccc(C)cc3)c2[nH]1	39*	0	0	5
CCCOC(=O)CSC1=C(C#N)C(c2ccc3c(c2)OCO3)CC(=O)N1 (stereo not given)	1	0	3	-2
SMILES	TEAD-YAP block	FBW7 activator	GPR151 ag	MITF primary
CNC(=O)c1ccccc1Nc1cc(Nc2ccc3[nH]cc(C(=O)C(=O)N(C)C)c3c2)ncc1C(F)(F)F	51*	0	-1	19
CCNc1sc(C#N)c(C#N)c1C(=O)c1ccccc1	20	0	0	-3
CCN(CC)CCOCCOc1cccc2ccccc12	2	0	1	1
CC1CCN(C(=O)c2cc3n(n2)C(C(F)(F)F)CC(c2ccc4c(c2)OCO4)N3)CC1 (stereo not given)	4	0	-1	4
Cc1c(NC(=O)c2cc(-c3ccccc3)nc3ccccc23)c(=O)n(-c2ccccc2)n1C	33*	0	0	-3
CC(=O)Nc1ccc(Nc2nc(-c3ccc(N4CCOCC4)nc3)nc3c2ncn3-c2ccsc2)cc1	43*	0	-2	4
COc1ccc(CCNc2nc(Nc3ccncc3)nc3c2ncn3-c2ccsc2)cc1	42*	0	0	6
NC(N)=NC(N)=Nc1cccc([N+](=O)[O-])c1	-4	0	1	5
